Source: PubChem BioAssay
HCV inh = inhibitors of hepatitis C virus infection; Huh7.5.1 HCVcc-Cre infection, luciferase reporter, 44 h; Potency, µM (titrated, usually from 41.8 µM), most hits filed as inhibitors; 340,000 tested, 3.4% active; AID 651820
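Luciferase read-out (15 sec integration) after a 15 min room-temperature substrate step quantifies HCVcc-Cre infection. Cells, 1,000 per well, had compound added 4 h post-plating, then virus at ~0.5 moi, and were cultured 44 h.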
HCMV inh = human cytomegalovirus inhibition; HFF cells, HCMV-luciferase reporter, 72 h; stronger effect = lower value; activity change, negative = inhibition, % at 57.5 µM; 410,000 tested, 4.5% active; in the data active = activity change below about -60%; inconclusive = no clear call, values can overlap the other calls; inactive = above about -39%
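Cell-based, HFFs, 1000 cells/well, 16 h 37C; cpds in DMSO + HCMV-luc, MOI 1 PFU/cell; 72 h 37C; OneGlo luminescence after 5 min RT; norm. to buffer vs Salinomycin 10uM.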
FMDV inh = blocks foot and mouth disease virus; FMDV antiviral cell-based qHTS; Potency, µM (series often up to 57.9 µM), actives largely listed as inhibitors; 410,000 tested, 1.2% active; AID 1159524; calls by dose curve; tested in HEK293T cells; also: read-out not given here; nearly all actives have a fitted effect of over 45% in size
FBPA Giardia inh = Giardia lamblia aldolase inhibition; A8B2U2; purified Giardia FBPA; Potency, µM (series often up to 59.6 µM), most hits filed as inhibitors; 290,000 tested, 0.71% active; also: nearly all actives have a fitted effect of over 55% in size
Target sequence (A8B2U2 whole entry, looked up): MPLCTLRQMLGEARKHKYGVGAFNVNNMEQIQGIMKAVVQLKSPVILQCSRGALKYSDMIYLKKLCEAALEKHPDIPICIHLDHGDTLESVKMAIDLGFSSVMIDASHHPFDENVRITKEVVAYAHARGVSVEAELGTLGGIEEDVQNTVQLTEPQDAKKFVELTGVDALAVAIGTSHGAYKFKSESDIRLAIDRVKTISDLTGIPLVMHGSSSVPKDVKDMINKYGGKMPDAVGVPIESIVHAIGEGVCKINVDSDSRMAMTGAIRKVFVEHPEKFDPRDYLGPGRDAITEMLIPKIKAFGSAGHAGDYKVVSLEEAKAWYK
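40 nM FBPA preincubated 10 min at RT with compound (up to 57.5 uM final), then substrate plus GAPDH/TPI/NAD/arsenate coupling and diaphorase/resazurin added. Fluorescence read after 20 min at RT, 525/598 nm.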
Vaccinia mCherry = vaccinia inhibition (mCherry reporter) | Vaccinia virus mCherry reporter infection, fluorescence | Potency, µM (highest dose often 36.5 µM), hits mostly inhibitors | 310,000 tested, 0.63% active | AID 720579; calls by dose curve; tested in A549 cells; also: nearly all actives have a fitted effect of over 35% in size
Vaccinia Venus = inhibitors of vaccinia virus (Venus reporter). Vaccinia virus Venus reporter expression, fluorescence. Potency, µM (series often up to 36.5 µM), most hits filed as inhibitors. 330,000 tested, 0.46% active. AID 720580; calls by dose curve; tested in A549 cells; also: nearly all actives have a fitted effect of over 30% in size
Numbers stand for hits; 0 = inactive; ? = inconclusive; - = no result given; [ ] = another dose, or the depositor's remark. A selection: hits, their analogues and other compounds. The true share with any hit is near 7.5%. Unless noted, calls follow the shape of the dose curve; as a rule, active = well fitted curve in the direction sought with a large enough effect; inconclusive = small, poorly fitted or top-dose-only effect, or another doubt; inactive = no such curve, though single readings can be large; an effect the other way counts as inactive or inconclusive.

SMILES	HCV inh	HCMV inh	FMDV inh	FBPA Giardia inh	Vaccinia mCherry	Vaccinia Venus
C[n+]1c2n(c3ccccc31)N=C(c1ccc(Cl)cc1)CS2	?	-96.0	?	0	-	-
O=C(N/N=C1/C[C@@H](O)[C@@H](O)[C@@H]2[C@@H]3C(=O)N(C4CCCCC4)C(=O)[C@H]3CC[C@H]12)OCc1ccccc1	-	-	-	0[12.9 µM]	-	-
Cc1cc(S(=O)(=O)N2CCN(Cc3ccc4c(c3)OCO4)CC2)cc(C)c1N1CCCC1=O	0	-96	?	0	?	0
COc1cccc(O)c1O	-	-	?	17.7µM	0	0
O=S(=O)(c1ccc(SCCOc2ccccc2)nc1)N1CCCC1	?	0	0	-	-	-
CC(C)C(=O)Nc1cccc(-c2nc3ncccc3o2)c1	0	0	0	0	-	-
CC(=O)N1c2ccc(S(=O)(=O)NCC3CCC(C(=O)Nc4cccc(C)n4)CC3)cc2CC1C (stereo not given)	?	-71	22µM	-	0	0
Cc1nc(SCC(=O)Nc2cccnc2Cl)nc(C)c1C	0	0	0	0	0	0
COc1ccc(/C=C/C(=O)c2c(C)cc(C)[nH]c2=O)c2ccccc12	11.2µM	-99.6	0	0	8.91µM	?
O=C(Nc1ccc(Nc2ccncc2)cc1)c1ccc([N+](=O)[O-])cc1	11.2µM	-90.4	?	0	0	0
CC1=Nc2cc(C(=O)NCCN3CCOCC3)ccc2Sc2c(C)ccc(C)c21	0	0	0	0	-	-
COc1ccc2c(c1)-c1nc(NC(=O)c3cc(Cl)ccc3OC)sc1CC2	-	?	0	-	10µM	10µM
Cc1ccc2nc(-c3ccc(O)cc3)oc2c1	0	0	13µM	0	0	0
Cc1ccc(S(=O)(=O)NCC2CCC(C(=O)NCCCN3CCCC3=O)CC2)cc1 (stereo not given)	0	-62.1	0	-	0	0
NC(=O)c1ccccc1NC(=O)COC(=O)C1(c2ccccc2)CC1	0	0	0	-	0	0
C#CCCC[C@@H]1OC(=O)CNC(=O)C([C@@H](C)CC)NC(=O)[C@@H]2CCCN2C(=O)C([C@@H](C)CC)OC(=O)[C@H](Cc2ccccc2)N(C)C(=O)[C@H](C(C)C)NC(=O)C1(C)C (stereo not given in full)	-	?	0	-	?	?
CCS(=O)(=O)c1ncc(Cl)c(C(=O)N(Cc2ccccc2)c2ccc(OC)cc2)n1	-	-99.4	11.2µM	-	0[7.34 µM]	0[7.34 µM]
COc1cc2nc(NCCC(C)C)n3nc(-c4ccccc4)nc3c2cc1OC	-	0	0	-	0	0
CCC(CC)C(C(=O)NCc1ccccc1)N1CCN(C(=O)C2CCCO2)CC1 (stereo not given)	-	0	0	-	0	0
COc1ccc(N(C(=O)c2ccco2)C(C(=O)NC2CCCC2)c2cccs2)cc1OC (stereo not given)	0	0	0	0	0	0
COc1cc(/C=N/Nc2cc(C)nc(NS(=O)(=O)c3ccc(C)cc3)n2)ccc1O	0	0	0	0	0	0
COc1ccc(/C=N/OCC(=O)OCC(=O)N(C)c2ccccc2)cc1	0	0	0	-	0	0
CC(C)c1ccc2c(c1)C(c1cccs1)=NNC(c1ccncc1)=N2	0	0	0	0	-	-
COc1ccc(-c2nc3c4c(ncn3n2)-c2ccccc2CC42CCCC2)cc1	?	0	32µM	0	0	0
C/C(=C\c1cccs1)C(=O)c1c(C)cc(C)[nH]c1=O	0	0	0	0	0	0
SMILES	HCV inh	HCMV inh	FMDV inh	FBPA Giardia inh	Vaccinia mCherry	Vaccinia Venus
O=S(=O)(/C(=C/c1ccc(C(F)(F)F)cc1)c1nc2ccccc2[nH]1)c1ccccc1	11.2µM	-103.7	?	0	10µM	10µM
COc1ccc(/C=C/C(=O)Nc2ccc(C(C)=O)cc2)cc1S(=O)(=O)N1CCOCC1	-	0	0	-	0	0
CN(C)C(=O)c1ccc(=O)n(Cc2ccc(Cl)cc2Cl)c1	0	-	0	0	0	0
COc1cccc(OC)c1OCCN1CCC(C(=O)NC(c2ccc3c(c2)OCO3)c2ccccn2)CC1 (stereo not given)	-	-60.6	0	-	0	0
CCOC(=O)C(C)/C(C)=N\Nc1ccc([N+](=O)[O-])cc1[N+](=O)[O-] (stereo not given)	?	0	0	0	0	0
CN(C)c1ccc(-c2[nH][nH]c(=O)c2NC(=O)c2ccc3ccccc3n2)cc1	-	-63	0	-	0	0
Cc1nn(-c2ccccc2)c2sc(C(=O)Nc3cccc(Cl)c3)cc12	-	?	0	-	0	0
O=C1C=CC(=O)N1CCCCCCCCCCN1C(=O)C=CC1=O	?	0	20µM	-	0	0
Cc1cc(NC(=O)c2cccnc2)cc(-c2nc3cc(Cl)ccc3o2)c1O	-	0	0	-	0	0
COc1cc(CN2CCC(C(=O)NC(c3ccc(F)cc3)c3ccc4ccccc4n3)CC2)cc(OC)c1 (stereo not given)	-	0	35.5µM	-	?	14.1µM
Cn1c(CNc2cccc(Cl)c2)nnc1SCC(=O)OC1CCCCC1	0	-79.9	0	0	-	-
O=C(N/N=C/c1ccc([N+](=O)[O-])o1)c1cc2ccccc2o1	?	?	0	0	-	-
CC(Oc1ccc2c(c1)c1ccnc3c4ccccc4c(=O)n2c13)C(=O)NCCN1CCOCC1 (stereo not given)	11µM	-90	0	0	0	?
COc1c(C)cc(C(=O)C2CCCN(Cc3cccc(O)c3)C2)cc1C (stereo not given)	13µM	0	0	0	-	-
CC(C)CN(C(=O)CSc1n[nH]c(-c2cccs2)n1)C1CCS(=O)(=O)C1 (stereo not given)	0	?	0	-	0	0
Cc1csc2nc(COC(=O)CNC(=O)c3ccc(F)cc3)cc(=O)n12	-	0	0	-	0	0
COc1cccc(N2C(=O)C(CC(=O)Nc3ccccc3)N(CCc3sccc3C)C2=O)c1 (stereo not given)	-	0	0	-	0	0
Cc1nnc(SCC(=O)N2CC(=O)Nc3ccccc32)n1Cc1ccccc1	0	0	0	0	0	0
COC(=O)C1=C(C)N(c2cc(C)cc(C)c2)/C(=C/c2ccc(O)cc2)C1=O	?	-96	?	0	?	?
COc1ccc(NS(=O)(=O)c2cccc(C(=O)NNC(=O)NCCCl)c2)cc1	0	-64.9	0	0	0	0
Cc1cccc2c3c(ccc12)C1=C(C(=O)C3=O)[C@@H](C)CO1	-	-	-	7.1µM	-	-
O=c1cnc2cnc(Oc3ccccc3)nc2n1C[C@H]1CCCO1	-	-	0	0	-	-
O=C1c2cccc3c([N+](=O)[O-])ccc(c23)C(=O)N1Cc1cccnc1	?	-73	0	0	0	0
CCc1nc2ccccc2nc1N1CCN(S(=O)(=O)c2c(C)cc(Cl)cc2C)CC1	0	0	0	0	-	-
COc1cc2nc(N3CCCN(C)CC3)nc(NC3CCN(C)C3)c2cc1OC (stereo not given)	-	-	-	-	?	11µM
O=C(CSc1nnnn1C1CCCC1)Nc1cccc(NC(=O)c2ccco2)c1	0	-70	-	0	0	0
CCOC(=O)c1c(Cc2cccc(Cl)c2)c[nH]c1C	0	-62.3	0	0	0	0
CC1=Nc2cc(C(=O)NCCc3ccccc3)ccc2Sc2c(C)ccc(C)c21	-	-103	0	-	0	0
O=C(CSc1cn(CC(=O)N2CCCCC2)c2ccccc12)NCc1ccccc1	-	0	0	-	0	0
COc1ccc(S(=O)(=O)N2c3cc(Cl)ccc3Oc3nc4ccccc4nc32)cc1	?	-89	0	0	-	?
